Laboratory results published in PubChem BioAssay.
For part of these data: Potency and affinity values are given separately. The source made the active and inactive calls.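 How the source made its calls, unless noted: active means compound raising the membrane signal above positive-control mean plus 3 SD in both repeats, and a primary screen hit; inactive means the rest.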

Assays:
[1] = test system: TRPC4 beta (transient receptor potential cation channel C4), mouse; experiment: TRPC4 cation channel opening, retest – cell-based, Fluo4 calcium, HEK293 TRPC4beta/mu-opioid, duplicates, 10 µM, confirmation (AID 2426;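 active means fluorescence ratio normalized to control raised more than 50% in primary screen plus both repeat runs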); conditions: Fluo4 calcium fluorescence, at 10 µM; active compounds read high
[2] = test system: transient receptor potential cation channel C4 beta (TRPC4), mouse; experiment: TRPC4 cation channel opening, second retest – cell-based, second round, Fluo4, HEK293 TRPC4beta/mu-opioid, 1 µM, confirmation (AID 2461;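 active means primary screen active and over 50% activation in each of two duplicate runs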); conditions: Fluo4 calcium fluorescence, at 1 µM; active compounds read high
[3] = test system: TRPC4 (transient receptor potential cation channel C4 beta), mouse; experiment: potentiation of DAMGO EC20 TRPC4 response – cell-based, second round, Fluo-4, HEK293 TRPC4beta/mu-opioid, 1 µM, confirmation (AID 2554;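 active means primary screen hit whose fluorescence ratio, in both repeats, exceeds the weak agonist control mean by 3 SD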); conditions: DAMGO EC20, Fluo-4 calcium flux, at 1 µM; active compounds read high
[4] = test system: TRPC4 beta (transient receptor potential cation channel C4), mouse; experiment: potentiation of DAMGO EC20 TRPC4 response – cell-based, Fluo-4, HEK293 TRPC4beta/mu-opioid, confirmation (AID 2555;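 active means primary screen hit whose calcium fluorescence ratio, in both repeats, exceeds the weak agonist control mean by 3 SD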); conditions: DAMGO EC20, Fluo-4 calcium flux, at 10 µM; active compounds read high
[5] = target: Short transient receptor potential channel 4 (Mus musculus) (UniProt Q9QUQ5); experiment: blockers of DAMGO-evoked TRPC4 calcium flux – cell-based, Fluo4, HEK293 TRPC4beta/mu-opioid, confirmation (AID 2636;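 active means calcium signal cut by more than 3 SD below the full-agonist control yet still positive, in both repeats and the earlier primary screen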); conditions: at 10 µM; active compounds read high
[6] = target: Short transient receptor potential channel 4 (Mus musculus) (UniProt Q9QUQ5); experiment: blockers of DAMGO-evoked TRPC4 calcium flux – cell-based, second round, Fluo4, HEK293 TRPC4beta/mu-opioid, 1 µM, confirmation (AID 2637;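 active means calcium signal ratio cut to more than 3 SD under the fully stimulated control mean yet still positive, in both repeats and the primary screen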;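 on inhibition: percent of integrated ratio relative to wells lacking test compound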); conditions: at 1 µM; active compounds read high
[7] = target: Short transient receptor potential channel 4 (Mus musculus) (UniProt Q9QUQ5); experiment: calcium entry via TRPC4 opening agents – cell-based, HEK293 TRPC4/mu-opioid, Fluo-4 calcium, dose response (AID 434937;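 active means primary screen activator hit with a dose response curve and TRPC4 channel activation at any tested dose; inactive means no activation, no dose response, or not a primary hit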)
[8] = target: Short transient receptor potential channel 4 (Mus musculus) (UniProt Q9QUQ5); experiment: potentiation of DAMGO-evoked TRPC4 calcium signal – cell-based, HEK293 TRPC4/mu-opioid, Fluo-4 calcium, EC20 DAMGO, dose response (AID 434941;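 active means earlier screen potentiator hit that boosts the TRPC4 ion channel at some dose, with a dose response; inactive means no potentiation, no dose response, or not a prior hit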;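 further: calcium entry triggered by an EC20 dose of DAMGO at the co-expressed mu-opioid receptor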)
[9] = target: Short transient receptor potential channel 6 (Mus musculus) (UniProt Q61143); experiment: TRPC6 blockade by TRPC4 inhibitor hits – cell-based, HEK293, membrane potential dye, duplicate, selectivity assay for TRPC4 inhibitor project, confirmation (AID 434948;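 active means active in primary screen and both duplicates, each dropping signal beyond three positive-control SD with fluorescence still positive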); conditions: HEK293 TRPC6, membrane potential dye fluorescence, at 10 µM, stimulated with maximal-effect acetylcholine; active compounds read high
[10] = target: Short transient receptor potential channel 6 (Mus musculus) (UniProt Q61143); experiment: TRPC6 opening by TRPC4 activator hits – cell-based, HEK293, membrane potential dye, duplicate, selectivity assay for TRPC4 activator project, confirmation (AID 434950;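 active means membrane potential signal rise above negative control mean plus 3 SD in both duplicates, also active in the earlier TRPC4 screen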); conditions: HEK293 TRPC6, membrane potential fluorescence, at 10 µM; activation: active compounds read high; outcome: activation
[11] = target: Short transient receptor potential channel 6 (Mus musculus) (UniProt Q61143); experiment: positive modulators of mouse TRPC6 channel – HEK293 cells, membrane potential dye, duplicate, selectivity assay for TRPC4 potentiator project, confirmation (AID 434952); conditions: HEK293 TRPC6, membrane potential dye fluorescence, at 10 µM, maximal acetylcholine added after compound; active compounds read high
[12] = target: Short transient receptor potential channel 4 (Mus musculus) (UniProt Q9QUQ5); experiment: calcium flux activators in TRPC4/5HT1a cells, counter-screen for TRPC4 activator project, cell-based, second counter screen, HEK293 TRPC4/5HT1a, Fluo-4 (AID 434977;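 active means calcium signal rise above buffer-control mean plus 5 SD in both duplicates, and also a hit in the primary screen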); conditions: Fluo-4 calcium flux, at 10 µM; active compounds read high
[13] = serotonin-gated TRPC4 signal block – cell-based, second counter screen, HEK293 TRPC4/5HT1a, Fluo-4, counter-screen for TRPC4 inhibitor project, confirmation (AID 434978;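 active means primary screen active whose calcium signal fell more than 3 SD beyond the full-serotonin control mean in both duplicate plates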;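 on outcome: serotonin given first at submaximal then at maximal dose after compound preincubation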); conditions: Fluo-4 calcium flux, at 10 µM, serotonin added to trigger calcium flux; active compounds read high
[14] = test system: TRPC4 (mouse), co-expressed with 5HT1a in HEK293; experiment: enhancement of serotonin-evoked TRPC4 response – cell-based, second counter screen, HEK293 TRPC4/5HT1a, Fluo-4, counter-screen for TRPC4 potentiator project, confirmation (AID 434979;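 active means signal rise over 3 SD above mean of control wells given weak agonist, in both repeats and first screen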); conditions: Fluo-4 calcium flux, at 10 µM, serotonin added at its EC20 dose; active compounds read high
[15] = nonspecific calcium rise without TRPC4 – cell-based, HEK293 mu-opioid receptor line, counter-screen for TRPC4 activator project, confirmation (AID 449723;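 active means hit in primary screen, with calcium signal over 5 SD above buffer well mean in both duplicates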;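 further: counter screen cells carry the mu-opioid receptor alone and lack TRPC4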); conditions: HEK293 mu-opioid cells, Fluo-4 calcium fluorescence, at 10 µM; active compounds read high
[16] = nonspecific potentiation of DAMGO calcium response – cell-based, HEK293 mu-opioid receptor line, counter-screen for TRPC4 allosteric potentiator project, confirmation (AID 449724;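 active means calcium signal rise more than 3 SD above the low-dose agonist control mean, in both duplicate plates and the primary screen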); conditions: HEK293 mu-opioid receptor cells, Fluo-4 calcium flux, at 10 µM, compound added before EC20 DAMGO stimulus; active compounds read high

Measured: inhibition

Chain of Short transient receptor potential channel 4 (Mus musculus) (Q9QUQ5 whole entry, looked up): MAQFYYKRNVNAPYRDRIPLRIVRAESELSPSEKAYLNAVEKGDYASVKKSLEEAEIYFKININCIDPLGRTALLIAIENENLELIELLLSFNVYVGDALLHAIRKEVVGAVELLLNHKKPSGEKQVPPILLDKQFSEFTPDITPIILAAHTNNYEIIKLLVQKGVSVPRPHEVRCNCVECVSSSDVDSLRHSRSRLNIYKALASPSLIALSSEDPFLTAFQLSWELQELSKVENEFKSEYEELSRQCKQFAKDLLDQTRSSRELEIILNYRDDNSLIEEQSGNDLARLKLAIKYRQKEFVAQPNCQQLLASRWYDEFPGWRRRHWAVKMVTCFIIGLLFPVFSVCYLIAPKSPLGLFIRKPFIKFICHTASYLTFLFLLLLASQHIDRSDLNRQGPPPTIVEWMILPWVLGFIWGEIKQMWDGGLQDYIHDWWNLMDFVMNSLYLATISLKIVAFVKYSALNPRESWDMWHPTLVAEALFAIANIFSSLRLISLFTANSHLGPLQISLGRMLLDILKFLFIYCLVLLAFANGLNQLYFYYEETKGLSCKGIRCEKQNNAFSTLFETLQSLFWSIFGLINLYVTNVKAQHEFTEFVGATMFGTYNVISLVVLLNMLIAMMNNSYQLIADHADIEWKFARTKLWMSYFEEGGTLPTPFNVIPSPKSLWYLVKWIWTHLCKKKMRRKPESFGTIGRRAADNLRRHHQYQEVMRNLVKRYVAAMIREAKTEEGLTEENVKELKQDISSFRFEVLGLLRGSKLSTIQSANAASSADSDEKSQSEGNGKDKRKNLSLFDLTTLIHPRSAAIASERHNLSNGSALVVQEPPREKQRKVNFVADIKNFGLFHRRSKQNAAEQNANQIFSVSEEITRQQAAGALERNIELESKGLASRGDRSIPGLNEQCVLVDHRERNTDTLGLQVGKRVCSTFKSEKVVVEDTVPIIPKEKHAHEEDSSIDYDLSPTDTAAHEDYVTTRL
Chain of Short transient receptor potential channel 6 (Mus musculus) (Q61143 whole entry, looked up): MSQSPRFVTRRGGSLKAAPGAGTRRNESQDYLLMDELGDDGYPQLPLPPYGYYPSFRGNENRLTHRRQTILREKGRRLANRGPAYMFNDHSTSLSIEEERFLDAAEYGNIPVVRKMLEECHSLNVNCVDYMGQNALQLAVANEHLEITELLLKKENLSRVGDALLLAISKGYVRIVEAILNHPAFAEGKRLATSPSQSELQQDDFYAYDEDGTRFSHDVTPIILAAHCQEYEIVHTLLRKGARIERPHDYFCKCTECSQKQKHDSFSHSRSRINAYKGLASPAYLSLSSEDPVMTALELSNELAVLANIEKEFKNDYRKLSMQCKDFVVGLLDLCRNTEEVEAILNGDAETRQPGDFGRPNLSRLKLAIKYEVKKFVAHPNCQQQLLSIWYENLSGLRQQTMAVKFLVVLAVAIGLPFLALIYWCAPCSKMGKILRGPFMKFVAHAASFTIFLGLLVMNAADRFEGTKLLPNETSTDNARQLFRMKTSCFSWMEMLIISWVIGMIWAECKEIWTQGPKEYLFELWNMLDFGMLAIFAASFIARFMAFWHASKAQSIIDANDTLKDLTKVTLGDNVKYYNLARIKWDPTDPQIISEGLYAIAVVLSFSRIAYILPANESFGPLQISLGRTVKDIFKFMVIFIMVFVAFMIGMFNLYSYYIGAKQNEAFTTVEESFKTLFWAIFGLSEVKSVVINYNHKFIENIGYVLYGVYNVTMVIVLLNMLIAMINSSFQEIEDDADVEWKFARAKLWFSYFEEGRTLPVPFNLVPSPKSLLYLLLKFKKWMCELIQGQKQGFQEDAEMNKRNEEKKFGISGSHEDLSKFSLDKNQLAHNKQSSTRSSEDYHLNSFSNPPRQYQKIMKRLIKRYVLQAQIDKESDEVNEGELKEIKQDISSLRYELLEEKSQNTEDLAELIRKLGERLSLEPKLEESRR

COC(=O)c1ccc(Nc2cc(C)nc3ccccc23)cc1
active: [5] 98% | [9] 50% | [13] 19.9%
inactive: all other assays above

Cc1ccc(CSc2nc(-c3ccccc3)c(C#N)c(=O)[nH]2)cc1
active: [6] 49% | [13] 12%
inactive: all other assays above

CN1CCN(c2nc3c(c(=O)n(C)c(=O)n3C)n2CC(=O)C23CC4CC(CC(C4)C2)C3)CC1
active: [5] 92% | [6] 63% | [13] 17%
inactive: all other assays above

COc1ccc2c(c1)C=C(CN1CCC(CO)(CCc3ccccc3)CC1)CO2
active: [5] 102% | [13] 35.7%
inactive: all other assays above

CC1CCCN1CC#CC(O)(c1ccccc1)c1ccccc1 (stereo not given)
active: [5] 79% | [6] 62% | [9] 13.5% | [13] 33.5%
inactive: all other assays above

Cc1cc(C(=O)N/N=C\c2cc(C(C)(C)C)ccc2O)n[nH]1
active: [5] 84% | [13] 24.2%
inactive: all other assays above

COc1ccc(Cn2nnnc2C(c2cc3cc(C)ccc3[nH]c2=O)N2CCN(C)CC2)cc1 (stereo not given)
active: [5] 83%
inactive: all other assays above

O=c1c2ccccc2nc(SCc2ccccc2)n1CC1CCCO1 (stereo not given)
active: [5] 54% | [13] 18.9%
inactive: all other assays above

COc1cc(/C=C2\SC(=O)N(c3ccccc3Cl)C2=O)cc([N+](=O)[O-])c1O
active: [5] 84% | [13] 26%
inactive: all other assays above

CC1CCCN(c2c3c(nc4ccccc24)CCCC3)C1 (stereo not given)
active: [13] 27.9%
inactive: all other assays above

CCOc1ccc(NC(=O)c2c[nH]n3c(=O)cc(C4CCN(C(=O)OC(C)(C)C)CC4)nc23)cc1
active: [5] 50% | [13] 43.4%
inactive: all other assays above

Cc1cccc(CCN(C(=O)c2snc(C(N)=O)c2N)C(C(=O)NCC2CCCO2)c2ccc(F)cc2)c1 (stereo not given)
active: [5] 74% | [6] 68% | [13] 46.3%
inactive: all other assays above

CCOc1cc(CNCCCN2CCOCC2)cc(Br)c1OCC(=O)Nc1cccc(C(F)(F)F)c1
active: [5] 101% | [6] 40% | [13] 30.5%
inactive: all other assays above

Cc1[nH]n(C)c(=O)c1C(=O)c1c(-c2c(Cl)cccc2Cl)noc1C
active: [5] 90% | [6] 42% | [13] 27.3%
inactive: all other assays above

CCOCCCNCc1cc(Br)ccc1OCc1ccccc1
active: [5] 94% | [6] 49% | [9] 28% | [13] 16.2%
inactive: all other assays above
